High-throughput results from PubChem BioAssay.
Only a selection was taken, and hits are over-represented in it overall.
TTR transcr act: TTR transcription activation, primary screen. SH-SY5Y TTR promoter Gaussia luciferase, luminescence; 100% = recombinant luciferase protein wells. activation, % at 16.7 µM. 92,000 tested, 1.3% active. AID 1117267;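 active = activation above the mean of all tested compounds plus 3 SD, cut at about 9.5% in these data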;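 note: cells exposed to compounds for one day before reading; 0% = median of all test compound wells on the plate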
HuH7 TTR inh: decreases TTR transcription in HuH7 cells in activator counter-screen; 1,100 tested, 4% active; shares compounds with TTR transcr act; inhibition, % at 16.7 µM; HuH7 TTR promoter-Gaussia luciferase reporter, luminescence; AID 1117279;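 active = average inhibition above the solvent-only control wells' mean plus 3 SD, cut at about 15% in these data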;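 note: 0% = cells with DMSO only and 100% = cells with inhibitor control FD; inhibitors lower well luminescence so higher value means more inhibition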
TTR up confirm: human TTR transcription activation, confirmation; shares compounds with TTR transcr act; SHSY5Y TTR promoter Gaussia luciferase, luminescence; 100% = purified Lucia enzyme wells, no cells; activation, % at 16.7 µM; 1,100 tested, under 10 active; AID 1117280;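 active = mean activation above a set limit taken from the earlier primary screen, cut at about 11% in these data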;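 note: 0% = DMSO-treated cells and 100% = recombinant Lucia luciferase without cells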
* = called active by the depositor.

SMILES	TTR transcr act	others
CCOC(=O)[C@]12CCCC=C1N(CCCOC)C(=O)[C@@H]2CC(=O)N1CCCCC1	0
COc1ccc2c3c([nH]c2c1)[C@]1(CCNC=O)Nc2ccccc2C1=NCC3	0
COc1ccc2c(c1)N=CN1CCc3c([nH]c4ccccc34)C3=NCC[C@@]321	-1
CC(=O)c1ccc(NC(=O)Cn2nc(C)cc2C)cc1	10*
COc1cc(Cn2cc([C@]34C[C@H]5C(=O)N(C)CC(=O)N5[C@H]3N(S(=O)(=O)c3ccccc3)c3ccccc34)c3ccccc32)cc(OC)c1	-1
Clc1ccc([C@H]2OC[C@@]3(CNCc4ccccc4)CS[C@H](c4ccc(Cl)cc4)N23)cc1	0
C[C@H]1CCCN1c1cccc2c1S(=O)(=O)N1CC[C@H](C1)O2	6
C/C=C/c1ccc([C@H]2[C@@H](CN(CC(C)C)S(=O)(=O)c3ccccc3[N+](=O)[O-])N(C(=O)Nc3cccc(OC)c3)[C@H]2CO)cc1	0
CC1CN(Cc2ccccc2)c2nc3c(c(=O)n(CC(N)=O)c(=O)n3C)n2C1 (stereo unspecified)	13*	HuH7 TTR inh=19*;TTR up confirm=-1
CC(C)[C@H]1/C(=C/C2CC2)N2C(=O)C[C@H](c3cccc(C(F)(F)F)c3)N=C2N1Cc1ccc2c(c1)OCO2	0
Cc1cc2nc(-c3ccc(F)cc3)c(Cc3ccccc3)n2c(C)c1Br	0
O=S1(=O)c2ccc(N3CCC[C@H]3CO)cc2O[C@@H]2CCN1C2	0
O=S1(=O)c2ccc(N3CC[C@H](O)C3)cc2O[C@H]2CCN1C2	4
CCCC1CCC2(CC1)CCC2OC(=O)Nc1ccc(F)cc1 (stereo unspecified)	0
O=C(O)CCc1ccc(-c2ccccc2)n1NC(=O)c1ccco1	22*	HuH7 TTR inh=-19;TTR up confirm=0
CCC(C)[C@H](NC(=O)Nc1ccccc1F)C(=O)O (stereo partly specified)	9
COc1cccc(C(=O)Nc2nnc(Cc3ccc(OC)c(OC)c3)s2)c1	-1
CCCn1c(=O)c2c(nc3n2CC(C)CN3Cc2ccccc2)n(C)c1=O (stereo unspecified)	-2
Cc1cc(C)nc(SCC(=O)Nc2ccnc3ccccc23)n1	-3
O=C(C[n+]1ccccc1)Nc1ccccc1	0
Cc1cccc(C(=O)NC(=S)NC(C)c2ccccc2)c1 (stereo unspecified)	-1
Cc1ccccc1C(=O)N1CCC[C@H]1C(=O)N1CCC[C@H]1C(=O)NCc1ccccn1	14*	HuH7 TTR inh=-5;TTR up confirm=-1
C[C@@H]1CCN(C2CC2)S(=O)(=O)c2c(cccc2N2CCC[C@H]2CO)O1	0
O=C(O)CCCc1nc2ccccc2s1	-2
COc1ccc(/C=C/C(=O)N/C(=C\c2ccco2)C(=O)NCCc2nc3ccccc3[nH]2)cc1	12*	HuH7 TTR inh=4;TTR up confirm=-1
SMILES	TTR transcr act	others
CCCC1CCC2(CC1)CCC2OC(=S)NCc1cccc(F)c1 (stereo unspecified)	0
Cc1c(C2(O)CCCCC2)[nH]c2cnccc12	1
CCOC(=O)[C@@]12CCC3=C1N(CCC3)C(=O)[C@H](CC(=O)NCC13CC4CC(CC(C4)C1)C3)C2	0
Cc1ccccc1CN1CCCCC(NC(=O)c2ccc(F)cc2F)C1=O (stereo unspecified)	-1
O=S1(=O)c2ccc(Br)cc2OC[C@@H](c2ccccc2)N1Cc1cn(CCC2OCCCO2)nn1	-1
COc1ccc(S(=O)(=O)Nc2ccc3c(c2)OCO3)cc1OC	17*	HuH7 TTR inh=-15;TTR up confirm=0
CC(=O)Nc1cccc(-c2ccnc3c2CC(C(=O)Nc2cccnc2)O3)c1 (stereo unspecified)	5
CCOc1ccc(NC(=O)CN(C)C(=O)C2CC(=O)N(CCc3ccccc3)C2)cc1OCC (stereo unspecified)	25*	HuH7 TTR inh=-15;TTR up confirm=1
O=C1CCN(Cc2ccccc2)C=C1c1ccc(C(F)(F)F)cc1	1
CC(=O)Nc1ccc(S(=O)(=O)Nc2ccc3ccccc3n2)cc1	-1
CCCn1c(SCC(=O)N2CCc3ccccc32)nnc1-c1ccco1	-2
CCOC(=O)C(Cc1ccc(O)cc1)NC(=O)CNC(=O)C(CC(C)C)NC(=O)OC(C)(C)C (stereo unspecified)	30*	HuH7 TTR inh=-1;TTR up confirm=-1
COC(=O)c1cnn(-c2ccc(Cl)cc2)c1/C=N/NC(=S)Nc1ccccc1	-2
Cc1sc2ncnc(Nc3ccc(N4CCOCC4)cc3)c2c1-c1ccccc1	-1
O=C(OCc1cn(Cc2ccc(F)cc2F)nn1)N1CCCC1	1
COC(=O)[C@]12CCCCC=C1N(Cc1ccc(OC)cc1)C(=O)[C@@H]2CC(=O)N1CCCCC1	0
S=C(Nc1ccccc1I)OC1CCC12CCC(c1ccccc1)CC2 (stereo unspecified)	4
CC(C)(C)N1NC2(CCCCC2)NC1=S	12*	HuH7 TTR inh=-16;TTR up confirm=1
CC(C)CC(c1nnnn1C1CCCCC1)N1CCN(c2ncccn2)CC1 (stereo unspecified)	-1
CCOC(=O)c1cnn(-c2ccccc2)c1NC(=O)CCl	-1
CCOC(=O)CSc1nc(-c2ccncc2)ccc1C#N	24*	HuH7 TTR inh=-1;TTR up confirm=-1
c1ccc(Cn2ccc3ccc(-c4ccc5ccn(Cc6ccc(-c7ccccc7)cc6)c5c4)cc32)cc1	1
CCCCN1C(=O)C(O)(CC(=O)c2ccccn2)c2ccccc21 (stereo unspecified)	1
CN(C)c1ccc(C(C(=O)NC2CCCC2)N(C(=O)c2ccco2)C2CC2)cc1 (stereo unspecified)	-1
O=S1(=O)c2c(cccc2N2CC[C@@H](O)C2)OCCCN1C1CC1	0
SMILES	TTR transcr act	others
COCCNC(=O)c1c(N)[nH]c(C(=O)c2ccc(Br)cc2)c1-c1c(OC)ccc2ccccc12	0
Cc1nc(C)c(-c2ccc(SCc3ccccc3C)nn2)s1	16*	HuH7 TTR inh=8;TTR up confirm=-1
CCN1C(=O)[C@H]2[C@H]3CN=C(SCc4ccc(C(=O)OC)cc4)N3[C@@](Cc3ccccc3)(C(=O)OC)[C@H]2C1=O	-1
CN(C(=O)CCn1c(=S)oc2ccccc21)c1ccc(F)cc1	-1
Cc1ccc(S(=O)(=O)Nc2ccc3c(c2)OCCO3)cc1C	6
CC(C)(C)c1nnc(NS(=O)(=O)c2cc(Cl)ccc2Cl)s1	2
CC1(c2nnnn2-c2ccc(F)cc2)CCCC(=O)N1CCc1c[nH]c2ccccc12 (stereo unspecified)	0
O=S(=O)(c1ccc(Cl)nc1)N(Cc1ccccc1)Cc1ccccc1	-3
COC(=O)[C@@H]1[C@H](O[Si](C)(C)C(C)(C)C)C2OC2C[C@H]1S(=O)(=O)c1ccccc1 (stereo partly specified)	-1
COc1ccccc1NC(=S)OCCN1CCCC12CCC(c1ccccc1)CC2 (stereo unspecified)	1
O=C(NCc1ccc(Cl)cc1)c1csc(-c2cccnc2)n1	1
CNCCCNC(=O)c1ccc(/C=N/O)nc1	-1
COC(=O)[C@]12C[C@H](CC(=O)N3CCCCC3)C(=O)N(Cc3ccco3)C1=C[C@H](C1CCCC1)O[C@@H]2C	0
O=C(NCCN1C(=O)S/C(=C\c2cccs2)C1=O)c1ccco1	1
COc1cc(/C=C/C(=O)O)cc(S(=O)(=O)NCC2CCCO2)c1OC (stereo unspecified)	22*	HuH7 TTR inh=0;TTR up confirm=-1
